# Shown are actives, neighbours in structure and some others; about 10% of the full set was active somewhere.
# BAZ2B inh – BAZ2B (human) inhibition. Q9UIF8. AlphaScreen BAZ2B-H3K14Ac peptide displacement. Potency, µM (highest dose often 114 µM), actives largely listed as inhibitors. 360,000 tested, 4.4% active. AID 504333; note: nearly all actives have a fitted effect of over 60% in size
#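 AlphaScreen displacement: compounds (up to 110uM) incubated 30 min at room temperature with a preformed 50 nM BAZ2B/50 nM biotinylated H3K14Ac peptide complex in PBS pH 7.4 with Tween-20. Donor and acceptor beads at 10 ug/mL final added, 20 min light-protected before reading.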
# HP1b chromo inh – inhibitors of HP1-beta chromodomain binding to methylated histone tails. P83916. AlphaScreen HP1-beta / biotin-H3K9me3 peptide binding. Potency, µM (doses to about 114 µM), hits mostly inhibitors. 390,000 tested, 0.56% active. AID 540317; note: nearly all actives have a fitted effect of over 70% in size
# Target sequence (P83916 whole entry, looked up): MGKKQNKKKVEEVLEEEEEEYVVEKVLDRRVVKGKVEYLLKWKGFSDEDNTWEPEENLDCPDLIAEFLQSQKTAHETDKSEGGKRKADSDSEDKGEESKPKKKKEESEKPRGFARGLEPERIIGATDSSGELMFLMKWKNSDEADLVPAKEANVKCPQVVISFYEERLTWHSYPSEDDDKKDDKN
#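 HP1-beta protein (50 nM final) preincubated 30 min at room temperature with biotinylated H3(1-18)K9me3 peptide (50 nM) in PBS pH 7.4, 0.01% Tween-20, then compound added for 30 min. AlphaScreen streptavidin donor/nickel chelate acceptor beads (10 ug/mL final), 30 min dark, luminescence read.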
# Six1-Eya2 inh – inhibitors of human Six1/Eya2 interaction | Q15475+O00167 | AlphaScreen GST-Six1/His-Eya2 binding, biochemical; stronger effect = lower value | activity change, % (no concentration beside the values) | 360,000 tested, 0.56% active | AID 651725; in the data active = activity change below about -65%; inconclusive = mostly about -30% to -63%
#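 Compounds are tested against tagged Six1 and Eya2 proteins bridged by glutathione donor and nickel acceptor beads; after a one-hour incubation at 37 °C without light, AlphaScreen emission is recorded.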
# CtBP-E1A inh – inhibitors of CtBP/E1A interaction; 340,000 tested, 0.49% active; AlphaScreen GST-E1A/His-CtBP binding, 1536-well; stronger effect = lower value; activity change, % (no concentration beside the values); AID 651724; in the data active = activity change below about -65%; inconclusive = mostly about -30% to -63%
#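 Protein mix (5X: 125 nM each GST-E1A, His-CtBP) was incubated with pinned compound 2 h at 37 deg C in dark, in 50 mM Tris pH 8.0 buffer with 300 mM NaCl. Glutathione donor and nickel acceptor beads followed; AlphaScreen signal read after 1 h.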
# JMJD2A Tudor inh – JMJD2A Tudor domain (human) inhibition; 390,000 tested, 4.4% active; Potency, µM (doses to about 114 µM), hits mostly inhibitors; AlphaScreen JMJD2A-Tudor / H3K4me3 peptide binding; AID 504339; O75164; note: nearly all actives have a fitted effect of over 50% in size
# G9a inh – G9a (human) methyltransferase inhibition; Q96KQ7; G9a H3K9 monomethylation, AlphaScreen, 2 h; Potency, µM (doses to about 102 µM), hits mostly inhibitors; 350,000 tested, 8.8% active; AID 504332; note: nearly all actives have a fitted effect of over 75% in size
# Target sequence (Q96KQ7 913-1193 limits assumed): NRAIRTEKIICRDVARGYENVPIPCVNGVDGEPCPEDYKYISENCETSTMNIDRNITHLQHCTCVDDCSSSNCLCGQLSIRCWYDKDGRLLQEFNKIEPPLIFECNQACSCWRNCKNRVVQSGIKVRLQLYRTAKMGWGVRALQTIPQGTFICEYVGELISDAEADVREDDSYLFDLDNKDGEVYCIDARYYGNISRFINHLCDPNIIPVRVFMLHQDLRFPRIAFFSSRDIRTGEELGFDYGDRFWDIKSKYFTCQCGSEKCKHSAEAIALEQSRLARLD
#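 Signal arises when biotinylated H3K9 peptide, once monomethylated, bridges streptavidin donor and antibody-captured acceptor beads. Enzyme at 20 nM was preincubated 15 min with test compounds; peptide 500 nM and SAM 20 uM then reacted for 2 h.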
# A number is an active result; n = inactive; u = inconclusive; x = no result given; [ ] = remark or other dose. Unless noted, calls come from the whole dose curve; as a rule, active = well fitted inhibition curve with a large enough effect; inconclusive = small, poorly fitted or top-dose-only effect; inactive = no such curve, though single readings can be large or run the other way.
SMILES,BAZ2B inh,HP1b chromo inh,Six1-Eya2 inh,CtBP-E1A inh,JMJD2A Tudor inh,G9a inh
O=C(CN1CCN(S(=O)(=O)c2cc(Cl)ccc2Cl)CC1)Nc1ccc2c(c1)OCCO2,n,n,n,n,n,20µM
Cc1ccccc1OCc1n[nH]c(=S)n1-c1cccc(Cl)c1,n,n,n,x,n,11.2µM
COc1cc(C(=O)NCC2(N(C)C)CCCCC2)ccc1OCc1ccccc1,n,n,n,n,n,u
CC(=O)Nc1ccc(NC(=O)COC(=O)c2c3c(nc4ccccc24)CCN(Cc2ccccc2)C3)cc1,n,n,n,n,n,50µM
CN1CCN(c2nc3c(c(=O)n(C)c(=O)n3C)n2Cc2cccc(Br)c2)CC1,n,n,n,n,n,x
CCN(CC)c1ccc(/C=N/Nc2ccc(C)cc2)c(O)c1,45µM,n,u,u,n,1.8µM
CC(=O)c1ccc(NC(=O)Cc2cccs2)cc1,50µM,n,n,n,u,u
O=C(CSc1nnc(-c2cccs2)n1CC1CCCO1)c1cc2ccccc2o1 (stereo unspecified),n,n,n,n,n,44.7µM
Cc1ccc(NC(=O)CN2C(=O)c3ccccc3C2=O)cc1,n,n,n,n,n,x
Cc1ccc(OCC(=O)Nc2cccc(C(=O)OCc3cc(=O)n4nc(C)sc4n3)c2)cc1,n,n,x,x,n,n[12.7 µM]
CCCCn1c(N)c(N(CCC(C)C)C(=O)CC2CCCC2)c(=O)[nH]c1=O,n,n,n,n,n,n
CC(NCc1cccnc1)c1ccccc1 (stereo unspecified),n,n,n,n,n,n
Cc1ccc(-c2nc3c4ccccc4[nH]c(=O)n3n2)cc1,n,n,x,x,n,n
CNC(C)C#Cc1ccc2sc3cccc(OC)c3c(=O)c2c1 (stereo unspecified),n,n,n,n,n,71µM
COCCCN=C(c1ccco1)n1c(=S)nc(-c2ccco2)n(CCCOC)c1=S,u,22µM,n,n,56µM,7.9µM
CN1CCOc2c1cnn(CCO)c2=O,x,x,n,n,x,x
CC1CCN(C(=O)CCc2ccc(Oc3cc([N+](=O)[O-])cc([N+](=O)[O-])c3)cc2)CC1,28µM,45µM,u,u,13µM,u
O=C(COC(=O)c1ccc(Cl)c([N+](=O)[O-])c1)Nc1ccccc1OC(F)F,n,n,n,n,n,1.58µM
CC(=O)N1CCC(C(=O)N2CCN(S(=O)(=O)c3ccc(F)cc3)CC2)CC1,n,n,n,n,n,n
COCCSc1ccccc1C(=O)Nc1ccccc1C(C)C,n,n,n,x,n,5.01µM
Cc1c(Cl)cccc1NC(=O)c1ncn(-c2ccccc2)n1,n,n,x,x,n,n
CCC(CC)N1CCN(Cc2nc3ccc([N+](=O)[O-])cc3c(=O)n2-c2ccccc2F)CC1,n,n,n,n,n,n
C#CCOCCOCCOCCNc1nc(N2CCN(C(=O)[C@H](Cc3cc4ccccc4[nH]3)n3cc([C@@H](N)CC(C)C)nn3)CC2)nc(N2CCN(C(=O)[C@H](Cc3cc4ccccc4[nH]3)n3cc([C@@H](N)CC(C)C)nn3)CC2)n1,45µM,u,n,n,45µM,u
Brc1ccc(N=NNc2ccccc2)cc1,40µM,n,n,n,n,x
COc1ccc(N/N=C(/C#N)S(=O)(=O)C(C)(C)C)cc1,n,n,n,n,n,50µM
SMILES,BAZ2B inh,HP1b chromo inh,Six1-Eya2 inh,CtBP-E1A inh,JMJD2A Tudor inh,G9a inh
CN(C)c1ccc(C2Nc3cccc4cccc(c34)N2)cc1,u,u,n,n,u,40µM
C=CCNc1nc(C(=O)OCC(=O)N(Cc2ccccc2)C(C)C)cs1,n,n,n,n,n,n[0.501 µM]
O=S1(=O)Nc2c(ccc3cccnc23)-c2ccccc21,6.31µM,n,-91.3,-89.0,5.62µM,n
Cc1ccc(C)c(OCC(=O)N(Cc2ccccc2)c2c(N)n(Cc3ccccc3)c(=O)[nH]c2=O)c1,x,n,n,n,n,x
COc1ccccc1CNC(=O)Cn1c(=O)c2cccn2c2cccnc21,n,n,n,n,n,n[0.0925 µM]
COc1cccc(CN2CCN(C(=O)c3cccs3)CC2)c1OC,x,n,n,n,n,n
Cc1nn(C(=O)c2ccc(Cl)cc2)c(C)c1Sc1ccc(Cl)cc1,n,n,x,x,n,n
CN(C)c1ccc(/C=C/c2ccc3ccccc3[n+]2C)cc1,45µM,u,n,n,79µM,7.9µM
CC(=O)Nc1ccc(NC(=O)CCc2nc3sc4c(c3c(=O)[nH]2)CCCC4)cc1,n,n,n,n,n,n[0.501 µM]
O=C(NCc1cccnc1)c1ccc(Cl)c(S(=O)(=O)N2CCOCC2)c1,n,n,n,n,n,n
CCOC(=O)CSc1nc2sc3c(c2c(=O)[nH]1)CCCC3,n,n,n,n,n,n
NCCn1c(=O)c(CCc2ccccc2)nc2cncnc21,x,x,x,x,x,n[0.501 µM]
CCOc1cccc(C=Nc2cc(C)cc(C)c2O)c1O,u,n,n,n,18µM,u
CC1(C)CC(=O)C(C=Nc2ccccc2C(=O)O)=C(O)C1,n,n,n,n,n,n
Clc1ccc2c(c1)-c1nnc(Br)n1-c1ccccc1S2,n,n,n,n,n,10µM
O=C(CCc1nc2ccccc2[nH]c1=O)N/N=C/c1ccccc1,n,n,n,x,n[11.4 µM],n
CC(CCc1ccccc1)NC(=O)COc1ccc(S(=O)(=O)N2CCOCC2)cc1[N+](=O)[O-] (stereo unspecified),n,n,n,n,n,u
CCc1cc(C)cc(OCCNC(=O)c2cncc(Br)c2)c1,n,n,n,n,n,n
CCc1[nH]c(=S)c(C#N)c(-c2ccccc2)c1C(=O)OC,n,n,n,n,u,16µM
CCS(=O)(=O)n1nc(-c2ccc(Cl)cc2)nc1SCc1ccccc1,n,n,n,n,39.8µM,7.08µM
O=C(Nc1cc(S(=O)(=O)N2CCOCC2)ccc1Oc1ccc(F)cc1)C1=COCCO1,n,n,n,n,n,50µM
CCN(CC)CCNC(=O)c1c(O)c2cccc3c2n(c1=O)CCC3,n,n,n,n,n,56.2µM
Cn1c2ccccc2c2n[nH]c(=S)nc21,n,n,-83,-79,n,x
O=Cc1c(NCCc2ccc(F)cc2)c2ccccc2[nH]c1=O,n,n,n,n,n,n
Cc1cc(/C=N/n2cnnc2)c(C)n1-c1cccc(Cl)c1,u,n,n,n,n,n[12.7 µM]

# Assay outcomes: PubChem, National Center for Advancing Translational Sciences (NCATS)
